Hits are enriched below; roughly 4.4% of the tested compounds scored in any of these assays.
D1 antag = antagonists of human D1 dopamine receptor | P21728 | HEK293 TREx D1 cells, calcium flux, dopamine EC80; hits give low values | activity change, negative = inhibition, % at 10 µM | 360,000 tested, 3.2% active | AID 504652; in the data active = activity change below about -30%; note: % is set by controls: 0 for no effect and ±100 for the full control effect
Target sequence (P21728 whole entry, looked up): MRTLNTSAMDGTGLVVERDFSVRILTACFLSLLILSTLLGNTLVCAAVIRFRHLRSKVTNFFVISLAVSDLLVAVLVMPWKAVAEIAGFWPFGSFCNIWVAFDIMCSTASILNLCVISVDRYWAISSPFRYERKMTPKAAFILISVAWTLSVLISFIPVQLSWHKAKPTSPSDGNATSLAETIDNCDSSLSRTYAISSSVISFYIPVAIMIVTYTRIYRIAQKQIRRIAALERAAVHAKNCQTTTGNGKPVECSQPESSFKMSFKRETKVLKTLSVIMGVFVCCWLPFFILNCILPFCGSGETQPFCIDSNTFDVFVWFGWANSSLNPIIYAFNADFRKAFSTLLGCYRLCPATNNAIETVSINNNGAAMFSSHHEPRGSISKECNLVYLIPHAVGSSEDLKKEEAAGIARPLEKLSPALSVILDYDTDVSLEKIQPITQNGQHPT
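Compound effects on dopamine-evoked calcium signalling were measured in tetracycline-induced HEK293 Trex D1 cells. Dopamine at EC80 followed a 180 s compound pre-read, and fluorescence was tracked kinetically for 180 s more.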
TRHR enhancer = allosterically enhances the human TRH receptor; P34981; TRHR cells, fluo-8 calcium fluorescence, EC20 TRH enhancement; enhancement, % at 2 µM; 360,000 tested, 0.66% active; AID 493056; in the data active = enhancement above about 30%; note: 0% is about no effect
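Enhancer read-out: after compound pinning and an initial kinetic agonist-mode read, an EC20 of TRH (10 nM final) was injected and fluo-8 calcium signal (Ex 480/Em 530) followed at 1 s/cycle for 100 cycles in TRHR-expressing cells.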
D1 agonist = agonists of human D1 dopamine receptor; HEK293 T-REx D1 cells, calcium flux, agonist mode; activation, % at 2 µM; 360,000 tested, 1% active; note: 0% is about no effect
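Tetracycline-induced HEK293 TREx D1 cells, force-coupled to calcium signalling, were dye-loaded with a no-wash calcium kit. Compound was pin-added after a 10 s baseline. Fluorescence was read kinetically at 1 cycle/s for 180 s, with calcium rises flagged as agonism.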
USP1 inh = blocks the human USP1/UAF1 deubiquitinase complex. O94782. recombinant USP1/UAF1, Ub-Rhodamine cleavage fluorescence. Potency, µM (highest dose often 57.1 µM), without a hit: at the highest dose activity change, negative = inhibition, most hits filed as inhibitors. 390,000 tested, 0.23% active. AID 743255; active = well fitted inhibition curve with a large enough effect; inconclusive = small, poorly fitted or top-dose-only effect; inactive = no such curve, though single readings can be large or run the other way; note: potency is the fitted concentration of half-maximal effect; % is set by controls: 0 for no effect and ±100 for the full control effect; nearly all actives have a fitted effect of over 60% in size
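Step one: compound is pinned into 1nM USP1/UAF1 in HEPES pH 7.8 buffer with TCEP. Step two: 15 min room-temperature incubation. Step three: Ub-Rho (150nM final) starts cleavage, tracked by fluorescence over six one-minute reads.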
TRHR ag = agonists of human TRH receptor. P34981. TRHR cells, calcium flux fluo-8, FDSS agonist mode. activation, % at 2 µM. 360,000 tested, 0.18% active. AID 493084; note: 0% is about no effect
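Steps: seed TRHR cells overnight; add fluo-8 no-wash Ca dye, RT 30 min–1.5 h; record 10 s baseline; pin-transfer compounds; monitor fluorescence 1 cycle/s for the agonist window. Calcium increases flag candidate agonists.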
D1 potentiator = potentiators of human D1 dopamine receptor; 360,000 tested, 0.036% active; P21728; HEK293 TREx D1 cells, calcium flux, dopamine EC20 potentiation; potentiation, % at 10 µM; AID 504651; in the data active = potentiation above about 30%; note: 0% is about no effect
Numbers without * were called inactive; u = inconclusive; x = no result shown; ! = not confirmed by another sample. Cut-off read from the data, not from the text of the source, unless noted: active = activation above about 30%; inactive = the rest.

SMILES	D1 antag	TRHR enhancer	D1 agonist	USP1 inh	TRHR ag	D1 potentiator
CCOc1ccccc1C(=O)NCC(=O)N1CCN(Cc2ccc3c(c2)OCO3)CC1	-14.6	33.3*	0.1	-11.6%	-0.3	-9.8
CCOc1cc2sc(N3CCC(C(=O)Nc4ccc(C)cc4)CC3)nc2cc1Br	-57.8*	-8.3	0.7	-5.9%	1.5	-3.6
CCOC(=O)c1[nH]c(C)c(/C(O)=C2\C(=O)C(=O)N(CCN(C)C)C2c2ccco2)c1C (centres undefined)	18.8	-2.6	-0.4	-6.7%	-0.1	-2.9
c1ccc(-c2noc(CSc3nnnn3-c3ccccc3)n2)cc1	-42.9*	-6.8	13.4	-32.1%	1.0	-4.8
Cc1nnc(SCC(=O)Nc2cccc(S(=O)(=O)N(C)c3ccccc3)c2)s1	5.6	3.6	34.3*	-6.3%	0.3	-1.5
N#C/C(=C\c1cn(Cc2ccccc2)c2ccccc12)C(=O)NCc1ccco1	-19.7	-6.2	5.8	-17.2%	0.3	-9.6
COc1ccc(Cl)cc1NC(=S)N1CC(C)OC(C)C1 (centres undefined)	1.1	33.0*	2.4	-2.1%	0.3	-6.1
CCC(C)NCCCOc1c(C)cc(C)cc1Br (centres undefined)	11.3	-2.2	32.2*	0.1%	1.1	-7.0
COc1cc(OC)c(OC)cc1CN1CCCC(C(=O)c2ccc3c(c2)OCO3)C1 (centres undefined)	-9.8	-5.0	0.8	-10.1%	-1.6	-4.8
Cc1ccc(C)c(S(=O)(=O)N2CCN(C(=O)C3CCN(c4ncnc5sc(C)c(C)c45)CC3)CC2)c1	8.9	34.3*	2.6	-8.7%	0.7	-4.7
COCc1nn2c(N)c(C#N)cnc2c1-c1ccccc1	0.1	-6.7	-0.1	-14.8%	-0.9	-3.8
O=c1c2oc3ccccc3c2n(Cc2ccccc2F)c(=O)n1Cc1ccccc1	3.3	-8.3	2.7	-6.4%	-0.3	-0.4
Cc1cccc(N2CCN(C(=O)C3CCCN(S(=O)(=O)c4ccc5c(c4)oc(=O)n5C)C3)CC2)c1C (centres undefined)	-30.8*	-5.9	3.8	u	-1.0	-1.5
COCCCn1c(SCC(=O)Nc2ccc(F)cc2)nc2c(sc3ccccc32)c1=O	-6.0	0.2	2.7	-9.9%	0.2	-1.2
Cc1ccc(C(=O)CSc2nc3ccccc3c(=O)[nH]2)cc1	-30.4*	3.7	-0.2	-17.8%	0.0	-2.2
C[N+]1(C)CCC(=C2c3ccccc3CC(=O)c3sccc32)CC1	13.8	0.7	0.0	28.2µM*	-0.5	-8.4
Cc1cccc(CN2CCc3c([nH]c4ccccc34)C2)c1	1.6	1.5	4.5	-23.9%	1.0	-0.5
CN(C)/C=C(\C(=O)c1ccccc1)c1nnnn1-c1ccccc1	1.8	-3.8	1.7	-11.8%	0.0	-11.3
COc1ccccc1CNc1ncnc2c1c(-c1ccccc1)cn2-c1cccc(C)c1	-3.2	1.7	4.5	1.8%	0.8	-1.6
COc1ccc(NC(=O)c2ccc3c(=O)n4nc(Nc5cc(C)ccc5C)sc4nc3c2)cc1	-3.7	8.0	2.6	-8.9%	-0.7	7.2
Cc1[nH]c(=O)[nH]c(=O)c1S(=O)(=O)N1CCCC(C(=O)NCCc2ccc(Cl)cc2)C1 (centres undefined)	-34.8*	-24.0	-3.4	-9.9%	-0.2	-10.3
Cc1ccc(NC(=O)c2sc(-n3nc(C)c(CCC(C)C)c3C)nc2C)cc1C	-16.2	3.8	0.6	-23.9%	0.4	-0.5
Cc1ccccc1CS(=O)(=O)c1nnc([C@H](Cc2ccccc2)NC(=O)OC(C)(C)C)o1	-37.6*	2.8	20.0	-11.0%	-0.7	-10.8
COc1cccc(N2CCN(c3ccc4nnc(CCC(=O)O)n4n3)CC2)c1	21.8	-0.6	-0.1	-20.7%	0.2	4.1
CCOC(=O)c1c(NC(=O)CSc2ncccn2)sc2c1CC(C)(C)NC2(C)C	5.9	10.4	4.0	-17.0%	-0.1	7.9
SMILES	D1 antag	TRHR enhancer	D1 agonist	USP1 inh	TRHR ag	D1 potentiator
O=C(CCSCc1ccc(Cl)cc1)NCc1ccc(F)cc1Cl	-32.8*	0.8	9.8	-14.0%	0.5	-3.0
CCOc1ccccc1-c1nc(CN(Cc2cnn(C)c2)C(C)C)c(C)o1	-2.7	4.5	2.3	u	-0.4	-3.8
COc1cccc(CNS(=O)(=O)c2ccc3c(c2)N(C(C)=O)CCO3)c1	-89.9*	-22.8	0.2	-23.8%	-0.4	-8.4
O=C(NCc1cccc(F)c1)c1ccc2nc(CCc3ccccc3)oc2c1	-19.8	6.1	8.4	-13.8%	0.4	-1.6
Cc1cc(C)nc(/N=C(\N)Nc2ccc(OCc3ccccc3)cc2)n1	-38.1*	-2.6	102.2*	-4.4%	49.8*	0.8
Cc1ccc(NC(=O)CSc2nc(=O)n(CCN3CCOCC3)c3c2CCC3)c(C)c1	x	3.4	-2.9	u	0.0	3.4
Cc1cc(C)nc(-n2nc(C)cc2NC(=O)CNCc2ccccc2)n1	-7.7	6.5	2.3	-0.5%	0.2	-5.8
CCOC(=O)c1c(NC(=O)c2cc(-c3ccccc3OC)on2)sc(C)c1C	-3.0	13.6	-0.2	-1.2%	2.6	-0.6
Cc1cc(NC(=O)CSc2nnnn2-c2ccccc2F)no1	5.0	-1.3	-0.1	-17.9%	0.0	2.8
CNc1snc(C)c1C(=O)OCC(=O)N(C)c1ccccc1	17.8	5.8	4.3	-14.2%	1.5	6.1
CC(=O)c1cccc(NC(=O)Nc2ccccc2)c1	-0.7	-4.6	9.6	-7.6%	0.6	-3.8
CCOc1ccc(NC(=O)N2CC=C(c3c[nH]c4ccccc34)CC2)cc1	-35.1*	4.4	5.6	-13.2%	0.3	-2.6
O=C(O)c1ccc2c(c1)C(=O)N([C@H](Cc1ccc(C(F)(F)F)cc1)C(=O)O)C2=O	-47.8*	0.7	1.4	x	-0.2	-3.1
CCc1cccc(N2C(=O)CS(=O)(=O)C23C(=O)N(Cc2ccccc2)c2ccc(C)cc23)c1 (centres undefined)	0.3	-8.9	4.5	-24.2%	0.3	-0.3
COc1cc(/C=C(\C#N)c2ccccn2)cc(OC)c1O	1.7	4.7	38.0*	-19.9%	47.0*	-0.9
O=C(CSc1ncccc1C(=O)Oc1ccccc1Cl)Nc1ccc(C(F)(F)F)cc1Cl	-15.6	7.0	-1.7	17.5%	0.6	-3.4
O=C(O)c1cccc(S(=O)(=O)N2CCN(S(=O)(=O)c3ccc4c(c3)OCCO4)CC2)c1	-10.6	6.0	0.1	x	2.2	14.0
c1ccc(CN(Cc2ccccc2)Cc2nnc(-c3cc4ccccc4[nH]3)o2)cc1	31.7	-2.6	2.3	x	1.7	-5.5
CC(C)NC(=O)c1ccc(-n2c(-c3ccccc3)cc3c2CCCCC3)cc1	-7.6	12.5	0.6	-1.8%	0.5	-4.4

From PubChem BioAssay
